Most compounds without a hit are left out; they make up all but 4.3% or so of the library.
SW480 rerep: A quantitative high throughput screen for small molecules that induce DNA re-replication in SW480 colon adenocarcinoma cells; SW480 DNA re-replication, Hoechst DNA content imaging, 48 h; Potency, µM (doses to about 46.1 µM), without a hit: at the top dose re-replication activation, most hits filed as activators; actives 1.8% (n = 340,000); AID 624297, 2012; note: potency is the fitted concentration of half-maximal effect; % of control where 0% means no effect; nearly all actives have a fitted effect of over 55% in size
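Image-based DNA-content assay: after two days of treatment, nuclei were labelled with the DNA dye Hoechst and imaged, and hits were compounds raising the count of nuclei showing high fluorescence intensity.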
uPA generation: qHTS for Inhibitors of Cell Surface uPA Generation | cell surface uPA generation assay, qHTS | Potency, µM (top dose mostly 38.3 µM), without a hit: at the highest dose activity change, negative = inhibition, actives largely listed as inhibitors | actives 0.31% (n = 330,000) | AID 540303, 2011; active = well fitted inhibition curve with a large enough effect; inconclusive = small, poorly fitted or top-dose-only effect; inactive = no such curve, though single readings can be large or run the other way; tested in mouse RAW 264.7 cells; note: potency is the fitted concentration of half-maximal effect; % is set by controls: 0 for no effect and ±100 for the full control effect; nearly all actives have a fitted effect of over 55% in size
Giardia killer: Small Molecules that selectively kill Giardia lamblia: qHTS; Giardia lamblia trophozoite viability; activity change, % at 7.66 µM, hits read low; actives 0.15% (n = 340,000); AID 540267, 2011; in the data active = activity change below about -80%; inconclusive = between about -30% and that limit;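 note: parasites exposed to compound for two days anaerobically before the ATP read; % is set by controls: 0 for no effect and ±100 for the full control effect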
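Each well holds 100 Giardia trophozoites and compound. After two days (48 hrs) at 37 deg C in anaerobic conditions, ATP is quantified by luminescence.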
MCF10A rerep: A quantitative high throughput screen for small molecules that induce DNA re-replication in MCF 10a normal breast cells; MCF 10A DNA re-replication, Hoechst nuclear intensity, 48 h; Potency, µM (doses to about 46.1 µM), for inactives: at the top dose activity, positive = re-replication, hits mostly activators; actives 2.9% (n = 350,000); AID 624296, 2012; note: potency is the fitted concentration of half-maximal effect; % of control where 0% means no effect; nearly all actives have a fitted effect of over 50% in size
Active calls of the source: *; ? = inconclusive; nt = not tested or not shown; [ ] = remark or other dose. Unless noted, calls come from the whole dose curve; as a rule, active = well fitted activation curve with a large enough effect; inconclusive = small, poorly fitted or top-dose-only effect; inactive = no such curve, though single readings can be large or run the other way.

SMILES | SW480 rerep | uPA generation | Giardia killer | MCF10A rerep
CC(=O)OC1C[C@H](O[C@@H]2C(O)C[C@H](O[C@@H]3C(O)C[C@@H](OC4CC[C@]5(C)C(CCC6C5CC(O)[C@@]5(C)C(C7=CC(=O)OC7)CC[C@@]65O)C4)OC3C)OC2C)O[C@H](C)[C@H]1O[C@H]1OC(CO)C(O)C(O)C1O (some centres not stated) | ? | nt | nt | 0.12µM*
Cc1cc(C)c(Cn2c(C(=O)O)c(C=O)c3ccccc32)c(C)c1 | ? | 25% | -23 | 6.5µM*
COc1cc2c(c(OC)c1OC)-c1ccc(C(=O)O)cc1[C@@H](NC(C)=O)CC2 | -1% | -1% | 26 | -1%
O=C(CN1CC=C(c2ccccc2)CC1)Nc1cc(Cl)ccc1Cl | 9% | 1% | -22 | 18µM*
O=c1cc(CSc2ccc(Cl)cc2)nc(-c2ccccn2)[nH]1 | 18% | ? | -18 | ?
O=C(NCc1cccnc1)C(Cl)(Cl)Cl | -1% | 4% | -2 | 4%
CC(=O)[O][Hg][c]1ccccc1 | ? | nt | nt | 43%
NC(=O)[C@H]1CC2(CC(c3cccc(NC(=O)COc4ccc(Cl)cc4)c3)=NO2)CN1C(=O)Cc1ccc([N+](=O)[O-])cc1 (some centres not stated) | ? | ? | 20 | 10%
C/C=C(\C)C(=O)N[C@@H](c1ccccc1)[C@@H](O)C(=O)O[C@H]1C[C@@]2(O)[C@@H](OC(=O)c3ccccc3)C3[C@](C)(C(=O)[C@H](OC(C)=O)C(=C1C)C2(C)C)[C@@H](O)C[C@H]1OC[C@@]31OC(C)=O (some centres not stated) | 1.2µM* | -63% | 10 | 0.29µM*
Nc1c(C(=O)NCc2ccco2)c2nc3ccccc3nc2n1CCN1CCOCC1 | 5.2µM* | nt | 7 | 16µM*
CCC12CN3CCN(CC(C3)/C1=N/NC(=O)c1ccncc1)C2 | ? | 1% | 12 | 14%
COc1cc2c(cc1O)C[C@H]1NCCc3cc4c(c-2c31)OCO4 | ? | ? | 3 | 18µM*
COc1cc([C@@H]2c3cc4c(cc3[C@@H](OC)[C@H]3COC(=O)[C@H]23)OCO4)cc(OC)c1O | 5.2µM* | 1.6µM* | 3 | ?
COc1cc(/C=N/Nc2ccc(S(N)(=O)=O)cc2)cc(OC)c1OC | -2% | -3% | 16 | ?
O=Nc1c(O)c2ccccc2c2ccccc12 | 1.8µM* | 5.6µM* | -20 | 6.5µM*
C1=CC2C3C=CC(C3)C2C1 (configuration not stated) | ? | 5% | -13 | -11%
CC(C)CCOP(=O)(c1ccc(N(C)C)cc1)C(O)c1c(Cl)cccc1Cl (configuration not stated) | -8% | -7% | 0 | ?
COc1ccc(S(=O)(=O)N2c3ccc(F)cc3CCC2C)cc1 (configuration not stated) | ? | ? | 35 | 0.92µM*
S=C(S)N1CCCC1 | 3% | 6% | 22 | ?
COC(=O)N1C(=O)[C@@](c2ccc(OC)cc2)(C(C)C)N1C(=O)OC | 21µM* | 6.3µM* | 14 | ?
COc1cccc(-n2c(/C=C/c3ccc(O)c(O)c3)nc3ccccc3c2=O)c1 | 10µM* | -9% | 14 | 18µM*
Cc1cc(-c2ccccc2)n(-c2cc(N/N=C/c3ccccc3O)ncn2)n1 | ? | 10µM* | -14 | 2.1µM*
O=C(O)C1C2CCC(O2)C1C(=O)Nc1cccc(Br)c1 (configuration not stated) | -18% | 11µM* | 7 | 1%
Cc1ccc(S(=O)(=O)NP(=O)(Oc2ccccc2)Oc2ccccc2)cc1 | -2% | -6% | -4 | -2%
CC1CN(C(=O)c2ccc(S(=O)(=O)Nc3ccccc3F)cc2)CC(C)O1 (configuration not stated) | -70% | 0% | 10 | -1%
CC1CCN(C(=O)c2ncn(C)c2C(=O)N2CCC(C)CC2)CC1 | -5% | 2% | 7 | 5%
COc1cc(C)c(C(=O)CC(=O)c2c(C)cc(OC)cc2C)c(C)c1 | 16µM* | -10% | 8 | 16µM*
COc1ccc(C(=O)N/N=C/C23CC[C@@H](O)CC2(O)CC[C@@H]2[C@@H]3CCC3(C)C(C4=CC(=O)OC4)CCC23O)cc1 (some centres not stated) | -5% | 10% | 21 | ?
CCc1ccc(N2C(=O)NC(=O)/C(=C/c3cccn3CCOc3ccc(C)cc3)C2=O)cc1 | ? | -7% | 18 | 21µM*
CC(=NCCc1c[nH]c2ccccc12)c1c(O)n(Cc2ccccc2)c(=O)[nH]c1=O | 15µM* | 4% | -11 | ?

Assay outcomes: PubChem BioAssay, National Center for Advancing Translational Sciences (NCATS)
